D1 antag = antagonists of human D1 dopamine receptor; P21728; HEK293 TREx D1 cells, calcium flux, dopamine EC80; stronger effect = lower value; activity change, negative = inhibition, % at 10 µM; actives 3.2% (n = 360,000); in the data active = activity change below about -30%; also: % is scaled to controls: 0 for no effect and ±100 for the full control effect
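Allosteric or orthosteric antagonism assessed as attenuation of the calcium response to EC80 dopamine, added 180 s after compound, in induced HEK293 Trex D1 cells loaded with no-wash calcium dye.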
D1 potentiator = enhances dopamine response at the human D1 receptor | HEK293 TREx D1 cells, calcium flux, dopamine EC20 potentiation | actives 0.036% (n = 360,000) | P21728 | potentiation, % at 10 µM; in the data active = potentiation above about 30%; also: 0% is about no effect
ERG-DNA inh = ERG Ets/DNA interaction inhibition; fluorescence polarization, His-ERG Ets domain / labelled DNA; Potency, µM (highest dose often 76.9 µM), for inactives: at the highest dose FP activity, negative = inhibition, usual class: inhibitors; actives 0.028% (n = 370,000); AID 624246; active = well fitted inhibition curve with a large enough effect in the polarisation, with a control signal flat; inconclusive = small, poorly fitted or top-dose-only effect, or effect the other way, or a change in a side signal; inactive = no such curve, though single readings can be large or run the other way; the % refers to the polarisation;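 also: polarization taken with two DNA probes labelled with fluorescein and Texas red; potency is read from the fitted curve at half-maximal effect; % of control where 0% means no effect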
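His-tagged ERG Ets domain (1 uM in the protein solution; 300mM KCl, 50mM Tris-HCl, 1mM EDTA, 1mM DTT, pH 7.5) received compound, then a probe mix of 5 nM fluorescein-DNA and 100nM Texas-615-DNA. Fluorescence polarization was read for both dyes.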
D3 ag = D3 dopamine receptor (human) agonism | P35462 | D3R DiscoveRx beta-arrestin cells, luminescence, 90 min | max activation, % | actives 0.58% (n = 410,000); in the data active = max activation above about 30%; also: 0% is about no effect
Target sequence (P35462 whole entry, looked up): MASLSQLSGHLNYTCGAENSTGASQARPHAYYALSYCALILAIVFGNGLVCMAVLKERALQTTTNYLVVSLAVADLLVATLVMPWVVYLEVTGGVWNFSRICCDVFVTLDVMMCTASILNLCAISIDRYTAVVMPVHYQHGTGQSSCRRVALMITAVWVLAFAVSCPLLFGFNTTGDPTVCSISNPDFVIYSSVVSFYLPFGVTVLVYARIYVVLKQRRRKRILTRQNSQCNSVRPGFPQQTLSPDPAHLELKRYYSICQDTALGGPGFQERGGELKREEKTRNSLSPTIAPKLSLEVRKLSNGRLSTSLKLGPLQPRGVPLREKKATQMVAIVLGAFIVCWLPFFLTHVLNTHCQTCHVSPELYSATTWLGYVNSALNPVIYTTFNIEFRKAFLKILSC
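Cells at 1500/well, incubated overnight, then treated with pinned compounds (dopamine as control) for 90 min at 37 degrees C. DiscoveRx reagent added for 30 - 60 minutes at room temperature; luminescence read.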
D1 agonist = agonists of human D1 dopamine receptor; HEK293 T-REx D1 cells, calcium flux, agonist mode; activation, % at 2 µM; actives 1% (n = 360,000); in the data active = activation above about 30%; also: 0% is about no effect
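Inducible HEK293 T-REx D1 cells, force-coupled to calcium signalling, were plated at 4000 cells/well with tetracycline and held overnight at 30 C. After no-wash calcium dye loading, compound-evoked calcium rise over 180 s flagged agonists.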
DRD3 antagonist = antagonists of human D3 dopamine receptor; P35462; D3R cells, DiscoveRx beta-arrestin luminescence, antagonist mode; stronger effect = lower value; max response, negative = inhibition, %; actives 2.5% (n = 360,000); AID 652054; in the data active = max response below about -50%; inconclusive = no clear call, values can overlap the other calls; also: % is scaled to controls: 0 for no effect and ±100 for the full control effect
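Cells expressing the human receptor were seeded at 1500 cells/well, incubated overnight at 37 degrees C in 5% CO2, then exposed to library compounds with dopamine controls for 90 minutes at 37 degrees C before luminescent detection.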
Numbers without * were called inactive; ? = inconclusive; . = no result given; ! = not active in a repeat. In the library only some 6.1% were active in any assay of this set; here they are far more common.

SMILES | D1 antag | D1 potentiator | ERG-DNA inh | D3 ag | D1 agonist | DRD3 antagonist
Nc1nccnc1C(=O)OCC(=O)NCCc1ccc(Cl)cc1 | -47* | 7 | 6% | 2 | 0 | -11
Cc1c(CCNC(=O)c2ccco2)sc2nc(-c3ccc(F)cc3)nn12 | . | -3 | -1% | 7 | 8 | .
Cc1ccc(S(=O)(=O)N2CCN(C(=O)CSc3nnc(-c4ccco4)o3)CC2)cc1 | -40* | -8 | -4% | 2 | 0 | -9
Cc1cccc(C(=O)O[C@H]2[C@H](Cc3ccccc3)NS(=O)(=O)[C@H]3CC4C=C[C@]23O4)c1 | . | . | 4% | 12 | . | 4
COCCNC(=O)C1c2ccccc2C(=O)N(CCOC)C1c1ccc(F)cc1 (stereo not given) | 16 | 2 | -1% | 1 | 2 | 13
COc1ccc(CCNC/C=C/c2ccccc2)cc1 | . | . | -1% | -17 | . | -59*
Cc1cccc(NC(=S)NCCC(C)C)c1 | 0 | -5 | -5% | -5 | 227* | -18
CCc1ccc(S(=O)(=O)Nc2ccccn2)cc1 | -12 | -3 | -4% | 4 | 4 | 2
COc1ccc(NC(=O)CSc2nc(-c3ccccc3)[nH]c2-c2ccccc2)cc1OC | 1 | -4 | 7% | -2 | 0 | .
COc1ccccc1-c1nnc2sc(COc3ccc(Cl)cc3)nn12 | -2 | -5 | -5% | 1 | 0 | -52*
O=C(Nc1ccccc1C(F)(F)F)C1CCN(S(=O)(=O)Cc2ccccc2)CC1 | -11 | -1 | 4% | 3 | -3 | .
O=C1CCN(CCc2ccccc2)CCN1[C@H](CSc1ccc(Br)cc1)Cc1ccccc1 | -8 | -4 | 16% | -52 | 21 | -57*
CCC(=O)Nc1nc2ccc(NC(=O)COc3ccccc3)cc2s1 | -72* | -4 | -5% | -13 | 2 | 12
O=[N+]([O-])c1ccc(/C=N/n2c(-c3cccnc3)n[nH]c2=S)cc1 | -9 | -1 | 4% | -15 | 3 | -56*
CCOC(=O)N1CCC(NS(=O)(=O)c2ccc3c(c2)CCN3C(C)=O)CC1 | 16 | -3 | -4% | -1 | 2 | 52
COC(=O)COc1ccc2c(=O)c(-c3ccccc3)coc2c1 | -42* | -4 | -9% | -7 | 10 | -15
COc1ccccc1N1CCN(C(=O)c2ccc(-c3ccccc3)cc2)CC1 | -3 | -7 | -6% | -3 | 2 | 22
c1ccc2sc(SCSc3nc4ccccc4s3)nc2c1 | 22 | -2 | -3% | 5 | 9 | -5
Cc1cc(-c2ccc(C(C)C)c(S(=O)(=O)NCCN3CCC(C)CC3)c2)on1 | -29 | -6 | 3% | -7 | 44* | -18
Cn1c(-c2ccc(F)cc2)cnc1NCc1ccc(C#N)cc1 | -1 | -7 | -3% | -1 | 13 | -73*
COc1ccc(-c2cc(C(=O)NCC3CCCCC3)[nH]n2)c(C)c1 | . | . | . | -31 | . | -79*
O=C(NC1CCCC1)C1CCN(C(=O)c2ccc(-c3ccccc3)cc2)CC1 | -38* | -2 | -9% | -14 | 5 | -14
COc1ccc(C(=O)NCc2nnc(SCC(=O)Nc3cc(C)cc(C)c3)o2)cc1OC | -5 | -3 | -6% | -4 | 1 | 14
CN(C)c1ccc(CNc2ncn[nH]2)cc1 | -26 | -1 | 6% | 2 | 4 | 1
O=C1/C(=C\c2ccc(Cl)c(Cl)c2)CN(C(=O)CCN2CCOCC2)C/C1=C/c1ccc(Cl)c(Cl)c1 | . | . | 1% | -21 | . | -79*
SMILES | D1 antag | D1 potentiator | ERG-DNA inh | D3 ag | D1 agonist | DRD3 antagonist
CC(=O)Nc1ccc(-c2ccccc2)s1 | 4 | -3 | -9% | -4 | 3 | ?
Cc1ccc(OC(=O)C(F)(F)F)c2c1NCCC2 | -22 | 34* | -9% | 0 | 0 | 1
COCCCNC(=O)CCc1c(C)c2cc3c(C)coc3cc2oc1=O | -56* | -3 | 5% | 16 | 7 | 14
CCOc1c(Br)cc(/C=C2\N=C(C)OC2=O)cc1Br | -3 | 0 | 17% | 3 | 2 | 6
CCCCc1nc(SCc2ccc([N+](=O)[O-])cc2)n[nH]1 | -30* | -1 | 4% | -4 | 1 | -14
COc1ccc(C)cc1Nc1cc(C)nc2nc(C)nn12 | -18 | -4 | -1% | 1 | -2 | 7
COc1ccccc1NC(=O)c1ccc(NC2=NC3CS(=O)(=O)CC3S2)cc1 (stereo not given) | -35* | -13 | -5% | 1 | 2 | 14
S=C(Nc1cccc(Cl)c1Cl)NC1CCN(Cc2ccccc2)CC1 | -21 | -14 | 0% | -20 | 26 | -90*
CCN(Cc1ccccc1)S(=O)(=O)c1ccc(F)c(C(=O)Nc2ccc(C(C)C)cc2)c1 | -2 | 0 | 2% | -2 | -3 | .
Cc1ccccc1NC(=O)CN(C)S(=O)(=O)c1ccc(-c2ccc(=O)[nH]n2)s1 | -5 | 14 | 11% | -1 | 1 | 16
CCOc1cc2[nH]c(=O)n(CCCN3CCN(c4ccc(OC)cc4)CC3)c(=O)c2cc1OCC | 1 | -2 | -1% | -9 | 1 | ?
CON(C)c1nc(C2CCCCC2)c2cc(C)ccc2n1 | . | . | 1% | -26 | . | 9
COc1ccc(CNCCc2ccc(Cl)cc2)cc1OCc1ccccc1 | -19 | -3 | -2% | -11 | 58* | 0
COC(Cn1c2c(c3cc(C)ccc31)CCCC2NCc1ccccc1)OC (stereo not given) | 1 | 7 | -12% | -19 | 0 | -76*
CCOC(=O)/C(=C\c1cccnc1)C(=O)c1cc(C(C)=O)c(Nc2ccccc2)s1 | -11 | -6 | 2% | -30 | 2 | -130*
CC(=O)Oc1cc(O)c2c(c1)OC(c1ccc(OC(C)=O)c(OC(C)=O)c1)C(OC(C)=O)C2=O (stereo not given) | 0 | -3 | 6% | 4 | 3 | -3
COc1ccccc1N1CCN(CCc2n[nH]c(=S)n2-c2ccccc2)CC1 | 1 | -3 | 3% | -38 | 3 | -80*
CCC(CN(C)C)Oc1cc(NCc2ccccc2)c2ncn(C(C)C)c2c1 (stereo not given) | . | . | -18% | -18 | . | -55*
COC(=O)c1cc2sc(C)cc2n1CC(=O)Nc1ccc(C)c(C)c1 | 11 | -3 | -5% | -13 | 2 | .
O=C(O)CCCn1cc(NC(=O)COc2ccccc2F)cn1 | -39*! | 1 | -3% | 5 | 8 | 9
OC(CN1CCCCC1)CN1CCCCC1 | 4 | -2 | 8% | 5 | 3 | 27
Cc1ccc(C(=O)NC2CCCCCC2)o1 | 12 | -2 | -1% | -4 | -1 | 9
CCCCN(C)C(=O)CSc1nc(NCc2ccc(OC)cc2)c2ccccc2n1 | 6 | 3 | -2% | -7 | 0 | -18
Cc1c(C(=O)NCc2ccc(F)cc2)oc2ccc(S(=O)(=O)N3CCOCC3)cc12 | 28 | 2 | -13% | 2 | 4 | 10
